Experimental data: PubChem BioAssay (NCATS)
Results filed as inconclusive are left out. Where a call stands in place of a potency, no number is given. Values without a mark were called inactive. Calls of active or inactive are those of the source. The call rests on the fitted dose curve; in most records, active means well fitted inhibition curve with a large enough effect; inconclusive means small, poorly fitted or top-dose-only effect; inactive means flat fitted curve, though single readings scatter.

Target: Calcium and integrin-binding protein 1 (Homo sapiens) (UniProt Q99828)
Sequence (Q99828 whole entry, looked up): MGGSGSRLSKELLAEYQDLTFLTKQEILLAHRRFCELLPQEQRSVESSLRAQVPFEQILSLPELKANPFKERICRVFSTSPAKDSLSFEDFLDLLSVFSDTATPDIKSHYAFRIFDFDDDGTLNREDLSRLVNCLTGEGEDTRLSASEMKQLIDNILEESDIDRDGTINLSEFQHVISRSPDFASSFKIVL
Assay: Primary qHTS for Identification of Calcium Integrin Binding Protein 1 (CIB1) Competitor (AID 1508620)
Outline: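 Fluorescence polarization competition: GST-tagged CIB1 (1 uM final) preincubated with compound 15 min at room temperature, then FITC-labelled alphaIIb peptide (100 nM final) added. After 15 min at room temperature, polarization read at Ex 480/Em 540.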
Potency means the concentration at half of the fitted maximal effect.

With `Cc1ccc(OCCn2c(CCNC(=O)c3c(F)cccc3F)nc3ccccc32)cc1` the Potency was “inactive”.

In the case of `CC(=O)Nc1ccc(-c2csc(N3CCC(C(N)=O)CC3)n2)cc1`, the Potency is reported as “inactive”.

With `COc1ccc(OC)c(-c2nnc(NC(=O)Nc3ccc4ccccc4c3)s2)c1` the Potency was “inactive”.

With `COc1ccc(C2Nc3ccccc3C(=O)N2Cc2cccnc2)cc1COc1ccc(NC(C)=O)cc1` (stereo unspecified) the Potency was “inactive”.

`Cc1cc(NS(=O)(=O)c2ccc(NC(=O)Cc3ccc(C)c(F)c3)cc2)no1` was tested, and the Potency was “inactive”.

For `COc1cccc(CNc2ccc(S(=O)(=O)Nc3ccc(-c4ccccc4)cc3)cc2)c1O`, the Potency was “inactive”.

`Cn1nnnc1Sc1ncnc2scc(-c3cccc(Br)c3)c12` was tested, and the Potency was “inactive”.

With `O=C(Nc1cccnc1)c1ccco1` the Potency was “inactive”.

`COc1ccc(C2Nc3ccccc3C(=O)N2Cc2cccs2)cc1COc1c(C)cccc1C` (stereo unspecified) was tested, and the Potency was “inactive”.

For `Cc1cc(C)nc(NC(=S)N2CCN(c3ccc(C(F)(F)F)cc3[N+](=O)[O-])CC2)c1`, the Potency was “inactive”.

In the case of `CC(=O)N[C@@H](Cc1ccc(O)cc1)C(=O)N[C@H](C(=O)N[C@@H](C)C(=O)N[C@H](C#N)CC(=O)O)C(C)C`, the Potency is reported as “inactive”.

`COc1ccc(-c2ccc(=O)n(CC(=O)NCCc3ccccc3)n2)cc1OC` was tested, and the Potency was “inactive”.

With `Cc1ccc(NS(=O)(=O)c2ccc3c(c2)CCC(=O)N3)cc1Cl` the Potency was “inactive”.

In the case of `Cc1cc2c(s1)c1cnn(Cc3c(F)c(F)cc(F)c3F)c(=O)c1n2C`, the Potency is reported as “inactive”.

For `O=C1Nc2ccccc2/C1=C\c1ccc([N+](=O)[O-])cc1`, the Potency was “inactive”.

In the case of `COc1ccc(C2=Nn3c(nnc3-c3ccc(OC)cc3OC)SC2)cc1`, the Potency is reported as “inactive”.

In the case of `Cc1ccc(OCCCn2c(CCNC(=O)C3CCCCC3)nc3ccccc32)cc1`, the Potency is reported as “inactive”.

With `Cc1ccc(OCCn2c(CCNC(=O)c3ccncc3)nc3ccccc32)cc1` the Potency was “inactive”.

`COc1cccc(C2=Nn3c(nnc3-c3ccc(OC)c(OC)c3)SC2)c1` was tested, and the Potency was “inactive”.

`CC(C)(C)OC(=O)NCCOCCOCCOc1cccc(-n2ncc3c2CCCC3NC(=O)c2ccccn2)c1` (stereo unspecified) was tested, and the Potency was “inactive”.

For `O=C(Nc1ccc(-c2nc3ccccc3[nH]2)cc1)Nc1ccc2occc2c1`, the Potency was “inactive”.

For `COc1ccnc(NC(=S)N2CCN(c3ccc4ccccc4n3)CC2)c1`, the Potency was “inactive”.

In the case of `CCOc1ccc(CCNC(=O)c2cc3sccc3n2C)cc1OCC`, the Potency is reported as “inactive”.

With `COc1ccc(NS(=O)(=O)c2ccccc2C(=O)O)cc1` the Potency was “inactive”.

For `N#Cc1ccc(Nc2nn3c(=O)c4ccccc4nc3s2)cc1`, the Potency was “inactive”.

For `O=C1c2ccccc2C(=O)N1c1nccs1`, the Potency was “inactive”.

With `COc1cccc(-c2no[n+]([O-])c2C#N)c1` the Potency was “inactive”.

`COc1ccc(NS(=O)(=O)c2ccccc2)cc1NS(=O)(=O)c1ccccc1` was tested, and the Potency was “inactive”.

For `N#Cc1cc(NC(=O)Nc2nnc(-c3ccncc3)s2)ccc1Br`, the Potency was “inactive”.

For `Cc1cc(NCc2ccc(-c3cccnc3)cc2)nc(-c2ccccc2C(C)C)n1`, the Potency was “inactive”.

With `CC(=O)N1CCN(c2ccc(NCc3ccc(C)cc3)cc2)CC1` the Potency was “inactive”.

For `Cc1ccc(C(=O)Nc2ccc(N3CCOCC3)cc2)cc1`, the Potency was “inactive”.

For `Cn1c2ccsc2c2cnn(Cc3ccc(F)cc3)c(=O)c21`, the Potency was “inactive”.

In the case of `FC(F)(F)c1cccc(CSc2nc3ncc(Br)cc3[nH]2)c1`, the Potency is reported as “inactive”.

`N=c1c2c(ncn1-c1ccccc1)Oc1ccc3ccccc3c1C2c1ccc2c(c1)OCCO2` (stereo unspecified) was tested, and the Potency was “inactive”.

With `CC(=O)C1CCN(c2ncc(-c3cccc(N(C)C)c3)s2)CC1` the Potency was “inactive”.

`Cc1cn([C@H]2C[C@H](N[S+](=O)([O-])c3ccc4c(c3)OCCO4)[C@@H](CO)O2)c(=O)[nH]c1=O` was tested, and the Potency was “inactive”.

For `CC1(C)CC2CC(C)(CN2S(=O)(=O)c2ccc(C(=O)Nc3cccc(S(=O)(=O)N4CCOCC4)c3)cc2)C1` (stereo unspecified), the Potency was “inactive”.

`CC(=O)Nc1sc2c(c1-c1cccc3ccccc13)CCNC2` was tested, and the Potency was “inactive”.

In the case of `O=C1CCCC2=C1C(c1ccccc1C(F)(F)F)N=C(Nc1nc3ccccc3o1)N2` (stereo unspecified), the Potency is reported as “inactive”.

`COc1ccc(Nc2cc(O)c3ncccc3c2)cc1` was tested, and the Potency was “inactive”.

For `CCC(=O)NC(c1cc(Cl)c2cccnc2c1O)C(C)C` (stereo unspecified), the Potency was “inactive”.

With `Fc1ccccc1-c1nc(-c2ccccc2)no1` the Potency was “inactive”.

`CC(=O)N1CCc2cc(S(=O)(=O)N3CCN(S(=O)(=O)c4c(F)cccc4F)CC3)ccc21` was tested, and the Potency was “inactive”.

In the case of `CC(C)(C)OC(=O)n1c2ccsc2c2cnn(Cc3ccccc3F)c(=O)c21`, the Potency is reported as “inactive”.

For `Cn1ccc2cc(-c3ccc4ncnc(NCc5cccs5)c4c3)ccc21`, the Potency was “inactive”.

With `O=C(O)c1cccc(-c2noc(-c3ccccc3C(F)(F)F)n2)c1` the Potency was “inactive”.

In the case of `Cc1cccc(-n2cnc3cc(C(=O)N4CCOCC4)ccc32)c1`, the Potency is reported as “inactive”.

In the case of `c1ccc(CN(Cc2ccccc2)Cc2nnc(-c3cc4ccccc4[nH]3)o2)cc1`, the Potency is reported as “inactive”.

With `Cc1ccc(N[S+](=O)([O-])c2cc3c(cc2CCc2ccccc2)NC(=O)CO3)cc1C` the Potency was “inactive”.

In the case of `O=S1(=O)N=C(Sc2cccc3cccnc23)c2ccccc21`, the Potency is reported as “inactive”.

`Cn1c2cc(C#N)sc2c2cnn(Cc3ccc(F)cc3)c(=O)c21` was tested, and the Potency was “inactive”.

For `Cc1ccc(OCCn2c(CCNC(=O)C3CCCCC3)nc3ccccc32)cc1`, the Potency was “inactive”.

With `Cc1cc(-c2nnc3n2CCCCC3)c(C)n1-c1ccncc1` the Potency was “inactive”.

For `N=c1c2c(ccn1CCc1ccccc1)Oc1ccc3ccccc3c1C2c1ccccc1` (stereo unspecified), the Potency was “inactive”.

`FC(F)(F)c1ccccc1-c1nc(NCc2ccc(-c3cccnc3)cc2)c2[nH]cnc2n1` was tested, and the Potency was “inactive”.

For `CCCCN(C)C(=O)Cn1nc(-c2ccc(F)cc2)ccc1=O`, the Potency was “inactive”.

For `CN1CCc2ccc3c4c2[C@]1(C)Cc1cccc(c1-4)OCO3`, the Potency was 39.8 µM (active).

With `O=C(Nc1nnc(COc2ccc(Cl)cc2)s1)c1cccs1` the Potency was “inactive”.

With `O=[S+]([O-])(c1ccc2c(c1)OCCO2)N1CCN([S+](=O)([O-])c2c(F)cc(Br)cc2F)CC1` the Potency was “inactive”.

For `S=P(c1ccccc1)(c1ccccc1)c1c[n+](C/C=C/c2ccccc2)c2ccccn12`, the Potency was “inactive”.

In the case of `Cc1ccc(NS(=O)(=O)c2ccc3c(ccn3C)c2)cc1C`, the Potency is reported as “inactive”.

With `Fc1cccc(CNc2ncnc3ccc(-c4cccc(Cl)c4)cc23)c1` the Potency was “inactive”.

In the case of `COc1ccc(-c2nnc3n2N=C(c2cccc(OC)c2)CS3)cc1`, the Potency is reported as “inactive”.

In the case of `N#Cc1cccc(OC2=NS(=O)(=O)c3ccccc32)c1`, the Potency is reported as “inactive”.

`COc1ccc(NC(=O)c2[nH]c(C)c(C(C)=O)c2C)cc1S(=O)(=O)Nc1cccc(C#N)c1` was tested, and the Potency was “inactive”.
